Measured values from PubChem BioAssay (EPA / NIEHS).
Several values for one entry are separate records, joined by “and”; a condition that tells them apart may be missing. Equal values may be shown once. Records with an inconclusive call do not appear. Where a structure was tested more than once in an assay, its records may differ in their call. Activity calls are given as the source filed them. How the source made its calls, unless noted: active means hit-call score of the fitted dose curve at least 0.9, where 1 is the maximum; inconclusive means response in the unintended direction; inactive means score below 0.9.

What was measured:
[1] = CCTE_Mundy_HCI_hNP1_Casp3_7: CCTE's Caspase-Glo 3/7 Assay in human neuroprogenitor cells for Apoptosis, Mundy Lab (AID 2284240; active means hit-call score of the fitted dose curve at least 0.9, where 1 is the maximum; inactive means score below 0.9)
How it was run: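 Apoptosis is scored by activated caspase-3/7 luminescence in WA09-derived neural progenitor cells, measured 26.5 h after chemical dosing. Values represent gain of signal relative to DMSO vehicle.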

[2] = CCTE_Mundy_HCI_hNP1_CellTiter: CCTE's Cell Titer-Glo 2 Assay in human neuroprogenitor cells for Viability, Mundy Lab (AID 2284241);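 on AC50: a hit is a drop in ATP luminescence versus DMSO meaning reduced viability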
How it was run: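 Human neural progenitor cells (hNP1, WA09-derived) were plated on poly-L-ornithine/laminin and grown 40 to 44 hours at 37 °C, 5% CO2 before chemical addition. Twenty-four hours later, ATP was measured by CellTiter-Glo luminescence; loss of signal versus DMSO indicates reduced viability.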

[3] = CCTE_Mundy_HCI_Cortical_Synap_Neur_Matur_NeuronCount: CCTE's Synaptogenesis and Neurite Maturation Assay in rat cortical cells for Neuron Count, Mundy Lab (AID 2284242);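 on AC50: neuron number from Hoechst nuclei and MAP2 staining by high-content imaging; hits reduce neuron count versus DMSO baseline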
How it was run: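 Imaging-based neuron count in rat cortical cultures after chemical exposure from DIV 7 to DIV 12, with AraC added at DIV 5. Activity is fitted relative to DMSO.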

[4] = read-out: Collagen I, COL1A1 (gene 1277); assay: BSK_MyoF_CollagenI: BioMAP Diversity Plus: MyoF Assay for Collagen I Biomarker Activity (AID 2284238; active means hit-call score of the fitted dose curve at least 0.9, where 1 is the maximum; inactive means score below 0.9); settings: primary human lung fibroblasts
How it was run: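 ELISA readout of Collagen I after 24 h chemical treatment of primary human lung fibroblast cultures; gain of signal scored relative to DMSO vehicle baseline.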

[5] = read-out: Collagen III, COL3A1 (gene 1281); assay: BSK_MyoF_CollagenIII: BioMAP Diversity Plus: MyoF Assay for Collagen III Biomarker Activity (AID 2284239; active means hit-call score of the fitted dose curve at least 0.9, where 1 is the maximum; inactive means score below 0.9); settings: primary human lung fibroblasts
How it was run: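 Lung fibroblast culture; 24 h compound exposure; collagen III by ELISA; gain-of-signal fit vs DMSO baseline.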

[6] = read-out: Interleukin 17F (IL17F), IL17F (gene 112744); assay: BSK_BT_xIL17F: BioMAP Diversity Plus: BT Assay for Interleukin 17F (IL17F) Biomarker Activity (AID 2284243; active means hit-call score of the fitted dose curve at least 0.9, where 1 is the maximum; inactive means score below 0.9); settings: primary human B cells with PBMC
How it was run: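 Secreted IL-17F, read on LumineX xMAP beads, was taken as the endpoint. Cultures combined human B cells and peripheral blood mononuclear cells, sampled 24 hours after dosing, with DMSO serving as negative control.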

[7] = read-out: Actin alpha 1 (ACTA1), ACTA1 (gene 58); assay: BSK_MyoF_ACTA1: BioMAP Diversity Plus: MyoF Assay for Actin alpha 1 (ACTA1) Biomarker Activity (AID 2284244; active means hit-call score of the fitted dose curve at least 0.9, where 1 is the maximum; inactive means score below 0.9); settings: primary human lung fibroblasts
How it was run: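 Measured by ELISA: alpha-smooth muscle actin in human primary lung fibroblasts 24 h after dosing, with DMSO as baseline and upward signal change as the fitted direction.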

[8] = read-out: Interleukin 2 (IL2), IL2 (gene 3558); assay: BSK_BT_xIL2: BioMAP Diversity Plus: BT Assay for Interleukin 2 (IL2) Biomarker Activity (AID 2284245; active means hit-call score of the fitted dose curve at least 0.9, where 1 is the maximum; inactive means score below 0.9); settings: primary human B cells with PBMC
Protocol: BSK_BT is a cell-based, multiplexed-readout assay that uses B cell and peripheral blood mononuclear cells, a human vascular primary cell co-culture, with measurements taken at 24 hours after chemical dosing in a microplate: 96-well plate.BSK_BT_xIL2 is an assay component measured in the BSK_BT assay. It measures secreted IL-2 related to regulation of gene expression using LumineX xMAP technology.Data from the assay component BSK_BT_xIL2 was analyzed at the endpoint, BSK_BT_xIL2, in the positive analysis fitting direction relative to DMSO as the negative control and baseline of activity. Using a type of cytokine quantitation reporter, gain or loss-of-signal activity can be used to understand protein changes. […]
The levels of cell surface (or secreted, indicated by the prefix "s") biomarker endpoints were measured by ELISA. Overt cytotoxicity to cells in confluent adherent cultures (all systems other than the BT system) was assessed by measuring total protein levels using sulforhodamine B (SRB) staining in parallel cultures at the time of biomarker measurements, indicated as SRB endpoints. For proliferation assays for adherent cell types, individual cell types are cultured at sub-confluence and relative cell numbers quantified by SRB staining at time points optimized for each system (48 h: 3C and CASM3C systems; 72 h: BT and HDF3CGF systems; 96 h: SAg system). […] Plates were read after 6 h.

[9] = read-out: Basic fibroblast growth factor (bFGF), FGF2 (gene 2247); assay: BSK_MyoF_bFGF: BioMAP Diversity Plus: MyoF Assay for Basic fibroblast growth factor (bFGF) Biomarker Activity (AID 2284246; active means hit-call score of the fitted dose curve at least 0.9, where 1 is the maximum; inactive means score below 0.9); settings: primary human lung fibroblasts
How it was run: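 In this multiplexed cell system, lung fibroblasts (human primary) receive test chemical for 24 h before ELISA detection of bFGF; DMSO defines baseline and the analysis direction is positive.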

[10] = read-out: Collagen IV, COL4A1 (gene 1282); assay: BSK_MyoF_CollagenIV: BioMAP Diversity Plus: MyoF Assay for Collagen IV Biomarker Activity (AID 2284247; active means hit-call score of the fitted dose curve at least 0.9, where 1 is the maximum; inactive means score below 0.9); settings: primary human lung fibroblasts
How it was run: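 Activity is scored as a signal increase over DMSO in an ELISA for Collagen IV, measured on human lung fibroblasts at 24 h after chemical treatment. Cytotoxicity is checked in parallel cultures by sulforhodamine B total-protein staining.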

What does the source list for CN(C)C(=S)SSC(=S)N(C)C?
AC50 [1]: 87.3 µM (active); AC50 [2]: 9.92 µM (active); AC50 [3]: 0.0653 µM (active)

For Cc1ccc(-c2c(Cl)nc(C#N)n2S(=O)(=O)N(C)C)cc1, which AC50 [1] is on record?
Its AC50 is 89.9 µM (active).

What about the AC50 [2] of the same compound?
Its AC50 is 85.4 µM (active).

And the AC50 [3]?
Its AC50 is 50 µM (active).

Which AC50 [1] does the source give for CCCCC(CC)COC(=O)c1ccccc1C(=O)OCC(CC)CCCC (centres undefined) here?
Its AC50 is 16.6 µM (active) and 11.1 µM (active).

And the AC50 [2]?
Its AC50 is 9.22 µM (active).

And the AC50 [3]?
Its AC50 is 7.31 µM (active) and 5.3 µM (active).

Which results are given for CCCCNC(=O)n1c(NC(=O)OC)nc2ccccc21?
AC50 [1]: 7.6 µM (active); AC50 [2]: 10 µM (active)

With CCCCOC(=O)c1ccccc1C(=O)OCCCC as the compound, how does the outcome [1] read?
Its outcome is “inactive”.

What about the AC50 [3] of the same compound?
The AC50 was 81.3 µM (active).

Which outcome [1] does the source give for CNC(=O)ON=CC(C)(C)SC here?
Its outcome is “inactive”.

What about the outcome [2] of the same compound?
Its outcome is “inactive”.

For COc1cnc(OC)n2nc(NS(=O)(=O)c3c(OCC(F)F)cccc3C(F)(F)F)nc12, which outcome [4] is on record?
Its outcome is “inactive”.

And the outcome [5]?
Its outcome is “inactive”.

What about the outcome [6] of the same compound?
Its outcome is “inactive”.

What about the outcome [7] of the same compound?
Its outcome is “inactive”.

What about the outcome [8] of the same compound?
Its outcome is “inactive”.

And the outcome [9]?
Its outcome is “inactive”.

What about the AC50 [10] of the same compound?
Its AC50 is 0.024 µM (active).

With CC(C)(C)c1ccc(CSc2cnn(C(C)(C)C)c(=O)c2Cl)cc1 as the compound, how does the AC50 [1] read?
The AC50 was 9.49 µM (active).

What about the AC50 [2] of the same compound?
The AC50 was 11.5 µM (active).

And the AC50 [3]?
Its AC50 is 0.000347 µM (active).

What does the source list for N#Cc1nn(-c2c(Cl)cc(C(F)(F)F)cc2Cl)c(N)c1S(=O)C(F)(F)F (centres undefined)?
outcome [1]: inactive; outcome [2]: inactive; AC50 [3]: 15 µM (active)

For C=CCC1=C(C)C(OC(=O)C2C(C=C(C)C)C2(C)C)CC1=O (centres undefined), which outcome [1] is on record?
The outcome was “inactive”.

What about the outcome [2] of the same compound?
Its outcome is “inactive”.

For C=CCC1=C(C)[C@@H](OC(=O)[C@@H]2[C@@H](C=C(C)C)C2(C)C)CC1=O, which outcome [1] is on record?
The outcome was “inactive”.

What about the AC50 [2] of the same compound?
The AC50 was 7.56 µM (active).

What about the AC50 [3] of the same compound?
The AC50 was 26.6 µM (active).

Which results are given for CO/C=C(/C(=O)OC)c1ccccc1Oc1cc(Oc2ccccc2C#N)ncn1?
outcome [1]: inactive; AC50 [3]: 3.73 µM (active)

With COP(N)(=O)SC (centres undefined) as the compound, how does the outcome [1] read?
The outcome was “inactive”.

What about the outcome [2] of the same compound?
Its outcome is “inactive”.

And the outcome [3]?
The outcome was “inactive”.

Which AC50 [1] does the source give for CCOC(=O)CC(SP(=S)(OC)OC)C(=O)OCC (centres undefined) here?
Its AC50 is 84.5 µM (active).

What about the outcome [1] of the same compound?
The outcome was “inactive”.

What about the AC50 [2] of the same compound?
The AC50 was 72.8 µM (active).

What about the outcome [2] of the same compound?
Its outcome is “inactive”.

What about the AC50 [3] of the same compound?
The AC50 was 50 µM (active).

With COC(=O)N(OC)c1ccccc1COc1ccn(-c2ccc(Cl)cc2)n1 as the compound, how does the AC50 [1] read?
Its AC50 is 33.5 µM (active).

And the AC50 [2]?
The AC50 was 50 µM (active).

And the AC50 [3]?
Its AC50 is 0.0487 µM (active).

For C=CC1(C)OC(=O)N(c2cc(Cl)cc(Cl)c2)C1=O (centres undefined), which outcome [1] is on record?
The outcome was “inactive”.

What about the outcome [2] of the same compound?
Its outcome is “inactive”.

For CCOc1cc(Oc2ccc(C(F)(F)F)cc2Cl)ccc1[N+](=O)[O-], which AC50 [1] is on record?
Its AC50 is 52.1 µM (active).

And the AC50 [2]?
Its AC50 is 18.9 µM (active).

And the AC50 [3]?
The AC50 was 15 µM (active).

What does the source list for COP(=S)(OC)Oc1nc(Cl)c(Cl)cc1Cl?
outcome [1]: inactive; outcome [2]: inactive; AC50 [3]: 25.7 µM (active)
